# Results reported in the supplement of paper PMC8728848.
# The sample as a whole holds a higher share of the strongest signals than the screen did.
# What was measured:
# Test in all cases: glycan array binding signal (z-score within array); higher = stronger binding
# Conditions in all cases: glycan notation: IUPAC condensed, linker removed
# [1] = biological target: Fuc(a1-2)Gal(b1-3)GalNAc(b1-3)Gal(a1-4)Gal(b1-4)Glc
# In short: (§1)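 Columns mapping to the same glycan were averaged after glycan names were converted to IUPAC-condensed notation. The data come from 3228 arrays in the Consortium for Functional Glycomics database, limited to those with an available protein sequence. Binding is reported as a within-array Z-score averaged across arrays of one protein sequence and across linkers.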
# [2] = biological target: Fuc(a1-2)[Gal(a1-3)]Gal(b1-4)GlcNAc(b1-2)Man(a1-3)[Fuc(a1-2)[Gal(a1-3)]Gal(b1-4)GlcNAc(b1-2)Man(a1-6)]Man(b1-4)GlcNAc(b1-4)GlcNAc
# In short: as §1
# [3] = biological target: Fuc(a1-2)[Gal(a1-3)]Gal(b1-4)GlcNAc(b1-3)[Fuc(a1-2)[Gal(a1-3)]Gal(b1-4)GlcNAc(b1-6)]GalNAc
# In short: as §1
# [4] = biological target: Fuc(a1-2)[Gal(a1-3)]Gal(b1-4)GlcNAc(b1-6)GalNAc
# In short: as §1
# [5] = biological target: Fuc(a1-2)[GalNAc(a1-3)]Gal(b1-4)[Fuc(a1-3)]GlcNAc
# In short: as §1
# [6] = biological target: Fuc(a1-3)[Gal(b1-4)]GlcNAc(b1-6)GalNAc
# In short: as §1
# [7] = biological target: Fuc(a1-3)[Gal3S(b1-4)]Glc
# In short: as §1
# [8] = biological target: Gal(a1-3)Gal(b1-4)[Fuc(a1-3)]GlcNAc(b1-2)Man(a1-3)[Gal(a1-3)Gal(b1-4)[Fuc(a1-3)]GlcNAc(b1-2)Man(a1-6)]Man(b1-4)GlcNAc(b1-4)GlcNAc
# In short: as §1
# Gal(a1-4)GlcNAc = biological target: Gal(a1-4)GlcNAc
# In short: as §1
# Gal(b1-3)Gal = biological target: Gal(b1-3)Gal
# In short: as §1
# [9] = biological target: Gal(b1-3)GlcNAc(a1-3)Gal(b1-4)GlcNAc
# In short: as §1
# Gal(b1-3)GlcNAc(b1-2)Man = biological target: Gal(b1-3)GlcNAc(b1-2)Man
# In short: as §1
# [10] = biological target: Gal(b1-3)GlcNAc(b1-3)Gal(b1-3)GlcNAc
# In short: as §1
# [11] = biological target: Gal(b1-3)[Neu5Ac(a2-6)]GalNAc
# In short: as §1
# [12] = biological target: Gal(b1-3)[Neu5Ac(a2-6)]GlcNAc(b1-4)Gal(b1-4)Glc
# In short: as §1
# Gal(b1-4)Gal = biological target: Gal(b1-4)Gal
# In short: as §1
# Gal(b1-4)GlcNAc = biological target: Gal(b1-4)GlcNAc
# In short: as §1
# [13] = biological target: Gal(b1-4)GlcNAc(b1-3)Gal(b1-4)GlcNAc(b1-2)Man(a1-3)[Gal(b1-4)GlcNAc(b1-3)Gal(b1-4)GlcNAc(b1-2)Man(a1-6)]Man(b1-4)GlcNAc(b1-4)GlcNAc
# In short: as §1
# [14] = biological target: Gal(b1-4)GlcNAc(b1-3)Gal(b1-4)GlcNAc(b1-2)[Gal(b1-4)GlcNAc(b1-3)Gal(b1-4)GlcNAc(b1-6)]Man(a1-6)[Gal(b1-4)GlcNAc(b1-3)Gal(b1-4)GlcNAc(b1-2)Man(a1-3)]Man(b1-4)GlcNAc(b1-4)GlcNAc
# In short: as §1
# [15] = biological target: Gal(b1-4)GlcNAc(b1-3)Gal(b1-4)GlcNAc(b1-3)GalNAc
# In short: as §1
# [16] = biological target: Gal(b1-4)GlcNAc(b1-3)[GlcNAc(b1-6)]Gal(b1-4)GlcNAc
# In short: as §1
# Gal3S(b1-4)Glc6S = biological target: Gal3S(b1-4)Glc6S
# In short: as §1
# [17] = biological target: Gal3S(b1-4)[Fuc(a1-3)]GlcNAc6S
# In short: as §1
# Gal6P(b1-4)GlcNAc = biological target: Gal6P(b1-4)GlcNAc
# In short: as §1
# GalNAc(b1-4)GlcNAc = biological target: GalNAc(b1-4)GlcNAc
# In short: as §1
# GalNAc4S6S(b1-4)GlcNAc = biological target: GalNAc4S6S(b1-4)GlcNAc
# In short: as §1
# Glc(a1-6)Glc(a1-6)Glc = biological target: Glc(a1-6)Glc(a1-6)Glc
# In short: as §1
# [18] = biological target: GlcNAc(b1-2)[GlcNAc(b1-4)]Man(a1-3)[GlcNAc(b1-4)][GlcNAc(b1-2)Man(a1-6)]Man(b1-4)GlcNAc(b1-4)GlcNAc
# In short: as §1
# [19] = biological target: GlcNAc(b1-3)Gal(b1-4)GlcNAc(b1-3)Gal(b1-4)GlcNAc(b1-2)Man(a1-3)[GlcNAc(b1-3)Gal(b1-4)GlcNAc(b1-3)Gal(b1-4)GlcNAc(b1-2)Man(a1-6)]Man(b1-4)GlcNAc(b1-4)GlcNAc
# In short: as §1
# [20] = biological target: GlcNAc(b1-3)Gal(b1-4)GlcNAc(b1-3)Gal(b1-4)GlcNAc(b1-3)Gal(b1-4)GlcNAc(b1-3)Gal(b1-4)GlcNAc(b1-2)Man(a1-3)[GlcNAc(b1-3)Gal(b1-4)GlcNAc(b1-3)Gal(b1-4)GlcNAc(b1-3)Gal(b1-4)GlcNAc(b1-3)Gal(b1-4)GlcNAc(b1-2)Man(a1-6)]Man(b1-4)GlcNAc(b1-4)GlcNAc
# In short: as §1
# [21] = biological target: GlcNAc(b1-3)Gal(b1-4)GlcNAc(b1-6)[Gal(b1-3)]GalNAc
# In short: as §1
# GlcNAc(b1-4)GlcNAc = biological target: GlcNAc(b1-4)GlcNAc
# In short: as §1
# Kdn(a2-3)Gal(b1-3)GlcNAc = biological target: Kdn(a2-3)Gal(b1-3)GlcNAc
# In short: as §1
# Kdn(a2-3)Gal(b1-4)Glc = biological target: Kdn(a2-3)Gal(b1-4)Glc
# In short: as §1
# [22] = biological target: Man(a1-2)Man(a1-2)Man(a1-3)Man
# In short: as §1
# [23] = biological target: Neu5Ac(a2-3)Gal(b1-3)GlcNAc(b1-2)[Neu5Ac(a2-3)Gal(b1-3)GlcNAc(b1-4)]Man(a1-6)[Neu5Ac(a2-3)Gal(b1-3)GlcNAc(b1-2)Man(a1-3)]Man(b1-4)GlcNAc(b1-4)GlcNAc
# In short: as §1
# [24] = biological target: Neu5Ac(a2-3)Gal(b1-3)GlcNAc6S
# In short: as §1
# [25] = biological target: Neu5Ac(a2-3)Gal(b1-4)GlcNAc(b1-2)Man
# In short: as §1
# [26] = biological target: Neu5Ac(a2-3)Gal(b1-4)[Fuc(a1-3)]GlcNAc(b1-6)[Neu5Ac(a2-3)Gal(b1-3)]GalNAc
# In short: as §1
# [27] = biological target: Neu5Ac(a2-6)Gal(b1-4)GlcNAc(b1-2)Man(a1-3)[GlcNAc(b1-4)][Neu5Ac(a2-6)Gal(b1-4)GlcNAc(b1-2)Man(a1-6)]Man(b1-4)GlcNAc(b1-4)GlcNAc
# In short: as §1
# [28] = biological target: Neu5Ac(a2-6)Gal(b1-4)GlcNAc(b1-2)Man(a1-3)[Neu5Ac(a2-3)Gal(b1-4)GlcNAc(b1-2)Man(a1-6)]Man(b1-4)GlcNAc(b1-4)GlcNAc
# In short: as §1
# [29] = biological target: Neu5Ac(a2-6)Gal(b1-4)GlcNAc(b1-2)Man(a1-3)[Neu5Ac(a2-6)Gal(b1-4)GlcNAc(b1-2)Man(a1-6)]Man(b1-4)GlcNAc(b1-4)[Fuc(a1-6)]GlcNAc
# In short: as §1
# [30] = biological target: Neu5Ac(a2-6)Gal(b1-4)GlcNAc(b1-2)Man(a1-6)Man(b1-4)GlcNAc(b1-4)GlcNAc
# In short: as §1
# [31] = biological target: Neu5Ac(a2-6)Gal(b1-4)GlcNAc(b1-3)Gal(b1-3)GlcNAc
# In short: as §1
# [32] = biological target: Neu5Ac(a2-8)Neu5Ac(a2-8)Neu5Ac
# In short: as §1
binder,measurement,setting,value
"Gal-9-hFc (Mus musculus), O08573-2 (protein) MALFSAQSPYINPIIPFTGPIQGGLQEGLQVTLQGTTKSFAQRFVVNFQNSFNGNDIAFHFNPRFEEGGYVVCNTKQNGQWGPEERKMQMPFQKGMPFELCFLVQRSEFKVMVNKKFFVQYQHRVPYHLVDTIAVSGCLKLSFITFQTQNFRPAHQAPMAQTTIHMVHSTPGQMFSTPGIPPVVYPTPAYTIPFYTPIPNGLYPSKSIMISGNVLPDATRFHINLRCGGDIAFHLNPRFNENAVVRNTQINNSWGQEERSLLGRMPFSRGQSFSVWIICEGHCFKVAVNGQHMCEYYHRLKNLQDINTLEVAGDIQLTHVQT",glycan array binding signal (z-score),[1],-0.29
same,glycan array binding signal (z-score),[2],1.3
same,glycan array binding signal (z-score),[3],4.4
same,glycan array binding signal (z-score),[4],0.473
same,glycan array binding signal (z-score),[5],-0.286
same,glycan array binding signal (z-score),[6],0.042
same,glycan array binding signal (z-score),[7],-0.196
same,glycan array binding signal (z-score),[8],-0.043
same,glycan array binding signal (z-score),Gal(a1-4)GlcNAc,-0.452
same,glycan array binding signal (z-score),Gal(b1-3)Gal,0.036
same,glycan array binding signal (z-score),[9],-0.259
same,glycan array binding signal (z-score),Gal(b1-3)GlcNAc(b1-2)Man,-0.243
same,glycan array binding signal (z-score),[10],0.085
same,glycan array binding signal (z-score),[11],0.317
same,glycan array binding signal (z-score),[12],-0.501
same,glycan array binding signal (z-score),Gal(b1-4)Gal,0.307
same,glycan array binding signal (z-score),Gal(b1-4)GlcNAc,-0.167
same,glycan array binding signal (z-score),[13],1.94
same,glycan array binding signal (z-score),[14],3.74
same,glycan array binding signal (z-score),[15],0.354
same,glycan array binding signal (z-score),[16],2.07
same,glycan array binding signal (z-score),Gal3S(b1-4)Glc6S,4.35
same,glycan array binding signal (z-score),[17],3.57
same,glycan array binding signal (z-score),Gal6P(b1-4)GlcNAc,-0.364
same,glycan array binding signal (z-score),GalNAc(b1-4)GlcNAc,-0.176
same,glycan array binding signal (z-score),GalNAc4S6S(b1-4)GlcNAc,-0.079
same,glycan array binding signal (z-score),Glc(a1-6)Glc(a1-6)Glc,0.138
same,glycan array binding signal (z-score),[18],2.04
same,glycan array binding signal (z-score),[19],0.436
same,glycan array binding signal (z-score),[20],-0.207
same,glycan array binding signal (z-score),[21],-0.325
same,glycan array binding signal (z-score),GlcNAc(b1-4)GlcNAc,4.66
same,glycan array binding signal (z-score),Kdn(a2-3)Gal(b1-3)GlcNAc,-0.153
same,glycan array binding signal (z-score),Kdn(a2-3)Gal(b1-4)Glc,2.38
same,glycan array binding signal (z-score),[22],-0.431
same,glycan array binding signal (z-score),[23],-0.482
same,glycan array binding signal (z-score),[24],-0.023
same,glycan array binding signal (z-score),[25],3.47
same,glycan array binding signal (z-score),[26],0.233
same,glycan array binding signal (z-score),[27],-0.272
same,glycan array binding signal (z-score),[28],-0.448
same,glycan array binding signal (z-score),[29],-0.496
same,glycan array binding signal (z-score),[30],-0.192
same,glycan array binding signal (z-score),[31],-0.307
same,glycan array binding signal (z-score),[32],2.03
